Tau fil binding: binders of human tau filaments | P10636 | recombinant tau filaments, thioflavin S fluorescence, 15 h; filaments grown with octadecylsulfate alongside compound | Potency, µM (titrated, usually from 57.1 µM) | actives 2% (n = 71,000) | AID 596;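 further: actives lower thioflavin S fluorescence by blocking filaments or displacing dye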
Target sequence (P10636 whole entry, looked up): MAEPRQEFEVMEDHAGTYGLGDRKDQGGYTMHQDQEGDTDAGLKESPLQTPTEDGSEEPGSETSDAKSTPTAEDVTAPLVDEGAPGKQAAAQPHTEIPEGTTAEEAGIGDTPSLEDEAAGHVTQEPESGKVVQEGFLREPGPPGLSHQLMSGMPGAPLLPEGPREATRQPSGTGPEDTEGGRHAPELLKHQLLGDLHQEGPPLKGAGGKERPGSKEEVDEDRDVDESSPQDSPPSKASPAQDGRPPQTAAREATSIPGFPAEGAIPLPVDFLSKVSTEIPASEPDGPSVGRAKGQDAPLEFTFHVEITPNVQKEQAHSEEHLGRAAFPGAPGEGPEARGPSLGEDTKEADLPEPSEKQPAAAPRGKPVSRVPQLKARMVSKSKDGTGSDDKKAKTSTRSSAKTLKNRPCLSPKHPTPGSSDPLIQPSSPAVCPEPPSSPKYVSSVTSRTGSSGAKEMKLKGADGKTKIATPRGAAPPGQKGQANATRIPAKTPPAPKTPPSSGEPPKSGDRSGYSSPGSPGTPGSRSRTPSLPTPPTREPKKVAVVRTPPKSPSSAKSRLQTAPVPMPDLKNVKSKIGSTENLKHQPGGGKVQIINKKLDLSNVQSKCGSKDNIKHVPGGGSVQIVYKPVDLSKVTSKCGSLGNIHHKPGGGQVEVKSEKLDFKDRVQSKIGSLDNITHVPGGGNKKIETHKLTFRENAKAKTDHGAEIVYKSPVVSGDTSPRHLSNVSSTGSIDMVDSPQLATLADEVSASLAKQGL
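Assay mix: 1 uM His-tagged tau, 30 uM sodium octadecylsulfate, thioflavine S dye in HEPES/NaCl/DTT buffer. Compound is added prior to the inducer. Fluorescence after 15 h at 37 C.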
HEK293 cAMP cs: parental HEK293 cAMP activation (counter-screen); parental HEK293 CNG cAMP sensor, membrane potential fluorescence; Potency, µM (doses to about 57.1 µM), most hits filed as activators; actives 2.5% (n = 73,000); AID 938; further: nearly all actives have a fitted effect of over 55% in size
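Counterscreen for endogenous-receptor signalling: CNG-channel HEK 293 cells report cAMP rise by membrane depolarization. After 60 min dye equilibration with 100 uM RO 20-1724, compounds incubated 30 min before bottom-read fluorescence at 590 nm.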
DNA Pol III inh: inhibitors of bacterial DNA polymerase III holoenzyme. reconstituted DNA polymerase III holoenzyme replication, biochemical. Potency, µM (series often up to 57.1 µM). actives 0.25% (n = 71,000). AID 603
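Reconstituted *E. coli* holoenzyme (0.35 nM Pol III, 1 nM beta, 154 nM SSB, 2 nM primase) was preincubated with compound for 15 min at RT. Synthesis on 1.4 nM ssM13Gori ran 35 min, then was stopped with PicoGreen/EDTA and read as dsDNA fluorescence.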
TSHR agonist: agonists of human thyroid stimulating hormone receptor. HEK293-CNG-TSHR cells (CNG channel as cAMP sensor), membrane potential dye, cAMP. Potency, µM (series often up to 57.1 µM), usual class: activators. actives 0.48% (n = 73,000); active means well fitted activation curve with a large enough effect in the main read-out, with a control signal flat, not every such curve was filed as active; inconclusive means small, poorly fitted or top-dose-only effect, or a change in a side signal; inactive means no such curve, though single readings can be large or run the other way; reference of the percent scale not stated here;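 further: the control signal comes from parental cells without the receptor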
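HEK 293 cells stably expressing TSHR and a cAMP-gated CNG channel; parental CNG-only cells as counterscreen. Cells preloaded 60 min with membrane potential dye plus 100 uM RO 20-1724, then compound 30 min; fluorescence read at 590 nm.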
Hsp90 Hop PPI: changes Hsp90-Hop TPR2A binding signal, up or down | Potency, µM (doses to about 57 µM) | actives 0.44% (n = 71,000) | AlphaScreen TPR2A-His6 binding biotin-Hsp90 C-terminal peptide | AID 595; active means well fitted curve in either direction with a large enough effect; inconclusive means small, poorly fitted or top-dose-only effect, or another doubt
Hits are given with their value; - = inactive; ? = inconclusive; . = not tested or not shown; ! = a repeat was not active; [ ] = another dose, or the depositor's remark. Shown are actives, neighbours in structure and some others; about 5.1% of the full set was active somewhere. Unless noted, the call rests on the fitted dose curve; in most records, active means well fitted curve in the direction sought with a large enough effect; inconclusive means small, poorly fitted or top-dose-only effect, or another doubt; inactive means no such curve, though single readings can be large; an effect the other way counts as inactive or inconclusive.

SMILES	Tau fil binding	HEK293 cAMP cs	DNA Pol III inh	TSHR agonist	Hsp90 Hop PPI
O=c1cnc2cnc(Oc3ccccc3)nc2n1CCc1ccccc1	-	1.6µM	-	?	-
NC(=O)c1ccc[n+]([C@@H]2O[C@H](COP(=O)([O-])OP(=O)(O)OC[C@H]3O[C@@H](n4cnc5c(N)ncnc54)[C@@H](O)[C@@H]3O)[C@@H](O)[C@@H]2O)c1	-	-	-	-	-
O=S(=O)(c1cccc2nsnc12)N1CCc2ccccc2C1	20µM	-	-	-	-
O=S(=O)(Nc1ccc(Cl)cc1Cl)c1cc(Cl)ccc1Cl	.	-	.	.	.
Cc1ccc(-n2nc(C)c3c2OC(N)=C(C#N)C3c2ccoc2)cc1 (stereo not drawn)	32µM	-	-	-	-
CC(=O)N1CCN(c2ccc(NCc3ccccc3)cc2)CC1	16µM	-	-	-	-
Cc1ccc(C(=N)c2ccccc2Cc2cccc3ccccc23)c2ccccc12	-[11.4 µM]	-[11.4 µM]	-[11.4 µM]	-[11.4 µM]	-[11 µM]
CCc1ccccc1	-	-	-	-	-
C=CCOc1ccc(C2c3c(oc4ccccc4c3=O)C(=O)N2CCCN2CCOCC2)cc1 (stereo not drawn)	?	-	-	-	-
COCCCn1c(-c2ccco2)nc2ccccc2c1=O	-	-	-	-	-
COc1ccc(C2=NOC3(CC(=O)N(c4ccc(C)cc4)C3=O)C2)c(OC)c1 (stereo not drawn)	-	-	-	.	-
CCOC(=O)c1cc2sc(C)cc2n1C(C)C(=O)OCC (stereo not drawn)	-	?	-	?	?
Cc1cccc2cc(CN(Cc3ccco3)C(=O)NC3CCCCC3)c(=O)[nH]c12	-	?	-	?	-
CCN(CC)CC#CCOC(=O)[C@@](O)(c1ccccc1)C1CCCCC1	-	-	-	-	-
Cc1cccc2cc(C#N)c(N3CCN(C)CC3)nc12	-	15.8µM	-	?	-
CCOC(=O)CN(C(=O)CNC(=O)c1ccco1)C(C(=O)NC1CCCC1)c1ccccc1OCC (stereo not drawn)	-	?	-	?	-
CN(C)c1ccc(C(=C2C=CC(=[N+](C)C)C=C2)c2ccccc2)cc1	0.2µM!	-[11.4 µM]	-[11.4 µM]	-[11.4 µM]	?
COCCn1nnnc1C(c1ccc(OC)cc1)N1CCN(c2ccccc2F)CC1 (stereo not drawn)	-	?	-	?	-
Nc1ncn([C@H]2O[C@@H](CO)[C@@H](O)[C@@H]2O)c(=O)n1	-	-	-	-	-
Fc1ccc(-c2cc(C(F)(F)F)nc(NCC3CCCO3)n2)cc1 (stereo not drawn)	-	?	-	?	?
O=C(N/N=C\c1ccccc1O)c1ccccc1O	32µM	-	?	-	10µM
COc1ccccc1NC(=O)c1cc(Cl)ccc1NC(=O)c1ccco1	-	25µM	-	?	-
COc1ccc(O[C@H]2C=C[C@@H](c3ccccc3)O[C@H]2COC(=O)CC/C(C)=N\O[C@@H](C)c2cc(-c3c(C)cc(C)cc3C)no2)cc1	.	-[11.4 µM]	.	-[11.4 µM]	.
COC(=O)[C@@]1(Cc2ccccc2)[C@H]2c3cc(C(=O)N4CCCC4)n(Cc4ccccn4)c3C[C@H]2CN1C(=O)c1ccccc1	-	3.2µM	-	?	-
CCCn1c(-c2ccc(F)cc2)nc2c(NC3CC4CCC(C3)N4C)nc(C)nc21 (stereo not drawn)	-	?	-	?	-
SMILES	Tau fil binding	HEK293 cAMP cs	DNA Pol III inh	TSHR agonist	Hsp90 Hop PPI
CCCCNC(=O)Nc1ccnn1C1CCCCC1	-	-	-	-	-
COc1ccc(C(=O)Nc2ccccc2C(=O)NCc2ccco2)cc1OC	-	-	-	.	-
CSc1nnc2n(-c3ccccc3)c(=O)c3c4c(sc3n12)CCC4	-	-	-	-	-
COc1ccc(CCNc2cc(=O)[nH]c(N)n2)cc1	16µM	-	-	-	-
O=c1cnc2cncnc2n1Cc1ccc(F)cc1	-	?	-	?	-
CCN(CC)CCN1C(=O)c2oc3ccccc3c(=O)c2C1c1cccc(Br)c1 (stereo not drawn)	25µM	-	-	-	-
COc1ccc(-c2cc(C(=O)N3CCc4ccccc4C3)no2)cc1OC	-	-	-	-[11.4 µM]	-
CCCCCSc1nnc2c(n1)OC(C)N(C(C)=O)c1ccccc1-2 (stereo not drawn)	25µM	-	-	-	-
Clc1ccccc1/C=C\c1ccnc2ccccc12	-[11.4 µM]	-[11.4 µM]	-[11.4 µM]	-[11.4 µM]	-[11 µM]
Cc1ccccc1N1OC2C(=O)N(c3ccc(F)cc3)C(=O)C2C1c1ccccn1 (stereo not drawn)	-	20µM	-	?	-
COc1ccccc1NC(=O)CN1CCN(c2ccc(Cl)cc2)CC1	-	20µM	-	?	-
CC(C)(C)N1C(=O)[C@H]2[C@H]3[C@H](O)[C@H](O)C/C(=N/OC[C@@H](O)COCc4ccco4)[C@@H]3CC[C@@H]2C1=O	.	-[11.4 µM]	.	-[11.4 µM]	.
CC1(C)[C@@H]2CC[C@@]1(C)C(=O)C2	-	-	-	-	-
Cc1cc(N2CCN(C(c3ccccc3)c3ccc(Cl)cc3)CC2)n2ncnc2n1 (stereo not drawn)	-	-	-	25µM	-
CC1(C)CC(=O)C2=C(C1)Oc1ncn(Cc3ccco3)c(=N)c1C2c1ccccc1 (stereo not drawn)	16µM	-	-	-	-
CC(=O)c1cccc(NC(=O)C2CCN(S(=O)(=O)c3c(C)n[nH]c3C)CC2)c1	25µM	-	-	-	-
C=CC[C@H](N)C(=O)O	-	?	-	?	-
CC(C)NC(=O)N1CCC2(CC1)CCN(C(=O)c1cccc(F)c1)CC2	-	-	-	-	-
CCOC(=O)SC1=N/C(=C\c2ccc(N(C)C)cc2)C(=O)S1	3.2µM	-	-	-	-
COC(=O)[C@H](Cc1ccccc1)NC(=O)[C@]1(C)C[C@H]1[C@H](NC(=O)OCc1ccccc1)c1ccccc1	-	5µM	-	?	-
COc1ccc(-c2cc(C(=O)N3CCCc4ccccc43)no2)cc1OC	-	25µM	-	?	-
c1ccc2nc3c(nc2c1)c1ccccc1n3CCN1CCOCC1	13µM	-	-	16µM	-
CCOC(=O)c1cnc2c(C)cccc2c1NCc1ccco1	-	25µM	-	?	?
COC(=O)[C@@]1(Cc2ccccc2)[C@H]2c3cc(C(=O)N4CCCC4)n(Cc4ccc(OC)c(OC)c4)c3C[C@H]2CN1C(=O)c1ccccc1	-	3.2µM	-	?	-
COc1ccc(C(=O)Nc2ccc(Cl)cc2C(=O)NCc2ccco2)cc1OC	-	25µM	-	?	-
Cc1ccc2cc(C#N)c(NCCNC(=O)C3CC3)nc2c1C	-	25µM	-	?	-
Cc1cccc(CNc2ncncc2-c2ccccc2Cl)c1	-	?	-	?	-
COCCNc1ncnc2ccc(-c3ccccc3C)cc12	-	?	-	?	-
